BL2 CD40 inh – inhibitors of CD40-induced NF-kB signaling, primary screen, BL2 cells, luciferase reporter, single point | inhibition, % at 10 µM | 0.94% of 83,000 active | AID 1053188, 2014 | CD40L-induced, 4 h;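 active = mean inhibition of at least 50% with a set share of replicates also reaching that level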;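 also: 0% = neutral control wells and 100% = IKK inhibitor VII at 50 µM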
Starred values were filed as active, the others as inactive; [ ] = remark or other dose. Many of the other results were omitted from the sample, so hits are more common in it than they were.

SMILES | BL2 CD40 inh
COc1ccccc1C(=O)NCCC(=O)Nc1ccc(C)cn1 | 8
Cc1ccc(S(=O)(=O)CC#CCOC(=O)c2ccc([N+](=O)[O-])cc2)cc1 | 89*
COc1ccc(NC(=O)Nc2ccc3c(c2)C(=O)N([C@H](C)CO)C[C@@H](C)[C@@H](CN(C)Cc2ccc(C(F)(F)F)cc2)OCCCC[C@@H](C)O3)cc1 | 5
O=c1cc(-c2ccccc2)oc2cc(OCc3ccccc3)cc(O)c12 | 12
CCCCCCN1Cc2ccccc2C1 | -16
COCCCNc1ccn2nc(-c3cc(OC)c(OC)c(OC)c3)cc2n1 | 1
Cn1ccc(=O)c2cc([N+](=O)[O-])ccc21 | 1
Oc1ccccc1-c1cc(-c2ccc3c(c2)OCCO3)n[nH]1 | 54*
C[C@@H]1CCCCO[C@H](CN(C)C(=O)CCCN(C)C)[C@H](C)CN([C@@H](C)CO)C(=O)c2cc(NC(=O)Nc3ccc4c(c3)OCO4)ccc2O1 | -18[25 µM]
COc1ccc2c3c(n(C)c2c1)[C@H](CO)N(C)CC31CCN(C(=O)c2ccccc2F)CC1 | 1[25 µM]
O=C(C[C@H]1CC[C@@H]2NC[C@H](O)COC[C@H]2O1)NCc1ccc2c(c1)OCO2 | -9[25 µM]
CCN(CC)CCCNS(=O)(=O)c1ccc(OC)cc1 | 3
COC(=O)[C@H](C)NC(=O)Nc1ccc(S(N)(=O)=O)cc1 | 14
CNC[C@H]1Oc2ccc(N)cc2CC(=O)N(C)C[C@@H]1C | -8
N#C[C@H]1[C@@H](c2ccccc2-c2cccc(F)c2)[C@H](CO)N1S(=O)(=O)c1cccc(F)c1 | -7[25 µM]
Cc1ccccc1S(=O)(=O)N1[C@H](C#N)[C@H](c2ccc(C#CC3CCCC3)cc2)[C@H]1CO | 40*
O=C(Nc1ccccc1)N1C[C@@H]2N[C@H](C1)[C@@H]2c1ccc(/C=C/c2ccccc2)cc1 | -12
C[C@H]1CN([C@@H](C)CO)C(=O)c2ccccc2-c2ccccc2CO[C@@H]1CN(C)C(=O)Cc1ccccc1 | -10[25 µM]
